ERb SRC1 inh – blocks coactivator binding to human estrogen receptor beta; TR-FRET ER-beta LBD / SRC1-Cy5 peptide binding; receptor agonist-loaded with 1 µM estradiol; inhibition, % at 25.6 µM; Q92731; actives 1.3% (n = 86,000);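 active means compounds whose percent inhibition of the receptor-coactivator binding signal exceeds about 50% in the single-dose screen, limit read from the data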;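 further: 0% = receptor plus peptide wells without compound and 100% = peptide-only wells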
Smad3 inh – inhibitors of human Smad3 transcription factor binding | P84022 | actives 0.29% (n = 88,000) | TR-FRET Smad3/Dy647-FoxH1 peptide binding, europium anti-His | inhibition, % at 25 µM;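 active means compounds that reduce the energy-transfer binding signal between the protein and its labelled peptide by more than half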;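 further: 0% = Smad3 plus labelled peptide maximal FRET and 100% = peptide-only background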
ERa SRC1 pot – ER-alpha (human) coactivator binding potentiation | P03372 | actives 1.3% (n = 86,000) | coactivator binding (% of control), % at 25.6 µM | TR-FRET ERalpha-LBD/SRC-Cy5 coactivator binding, 2 h; 100 = basal binding, no effect; in the data active means activity above about 200%;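 further: binding measured in presence of low estradiol as agonist stimulus; 0% = peptide alone without receptor and 100% = receptor with peptide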
Target sequence (P03372 whole entry, looked up, the tested form may be a part): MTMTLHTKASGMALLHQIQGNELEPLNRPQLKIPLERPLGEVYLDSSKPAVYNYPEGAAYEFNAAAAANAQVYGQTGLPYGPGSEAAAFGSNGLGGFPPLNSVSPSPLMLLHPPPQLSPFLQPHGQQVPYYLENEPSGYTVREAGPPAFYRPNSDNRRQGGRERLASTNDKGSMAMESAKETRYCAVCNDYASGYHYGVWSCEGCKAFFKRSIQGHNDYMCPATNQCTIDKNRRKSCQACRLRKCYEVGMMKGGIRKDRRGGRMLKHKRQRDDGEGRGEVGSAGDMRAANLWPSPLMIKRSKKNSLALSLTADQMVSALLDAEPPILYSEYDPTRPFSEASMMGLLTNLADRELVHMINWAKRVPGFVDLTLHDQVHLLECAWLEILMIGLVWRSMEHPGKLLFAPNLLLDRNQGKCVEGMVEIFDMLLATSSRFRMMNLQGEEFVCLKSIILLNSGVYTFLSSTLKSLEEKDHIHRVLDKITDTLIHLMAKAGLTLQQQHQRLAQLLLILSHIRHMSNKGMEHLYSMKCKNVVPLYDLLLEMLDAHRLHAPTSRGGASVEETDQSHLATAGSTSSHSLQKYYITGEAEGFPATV
PLK1 kinase inh – inhibitors of human PLK1 kinase; actives 0.53% (n = 97,000); AID 619; inhibition, % at 10 µM; P53350; recombinant PLK1 kinase, TR-FRET peptide phosphorylation;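 active means inhibition of 50% or more in the single-concentration screen; inactive means inhibition below 50%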;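 further: 0% = DMSO max control and 100% = H-89 dihydrochloride min control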
ERa coact inh – blocks coactivator binding to human estrogen receptor alpha | AID 629 | inhibition, % at 25.6 µM | actives 1.7% (n = 86,000) | TR-FRET ER-alpha LBD / SRC-1 peptide, estradiol-bound | P03372; in the data active means inhibition above about 50%;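 further: 0% = receptor plus peptide control and 100% = peptide only without receptor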
PLK1 PBD inh – blocks phosphopeptide binding to human Plk1 polo box domain | P53350 | Plk1 PBD phosphopeptide binding, fluorescence polarization | inhibition, %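 (tested at about 20 µM)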 | actives 0.13% (n = 97,000); in the data active means inhibition above about 34%, passing the limit was not always enough
Starred values were filed as active, the others as inactive; . = no result shown; [ ] = another dose, or the depositor's remark. In the library only some 3.3% were active in any assay of this set; here they are far more common.

SMILES | ERb SRC1 inh | Smad3 inh | ERa SRC1 pot | PLK1 kinase inh | ERa coact inh | PLK1 PBD inh
Cc1ccc(-n2c(C)cc(/C=c3/sc4nc5ccccc5n4c3=O)c2C)cc1 | 5 | 1 | 109 | 4 | 4 | -7
CC(=O)Nc1cccc(C(=O)Nc2ccccc2C(=O)O)c1 | -6 | 0 | 116 | -3 | -3 | -17
CCCNC(=O)c1c(NC(=O)C2COc3ccccc3O2)sc2c1CCCC2 (stereo not given) | 21 | -12 | 110 | -44 | 19 | -13
COc1cccc2cc(-c3cn4ccc(C)cc4n3)c(=O)oc12 | 53*[fluorescence artefact?] | 39 | 61 | -9 | 74* | -15
Cc1csc(NC(=O)c2sc3nc(-c4cccs4)ccc3c2N)n1 | 53*[fluorescence artefact?] | 5 | 41 | -16 | 85*[fluorescence artefact?] | -43
Nc1ccccc1N=Nc1c(S(=O)(=O)O)cc2cc(S(=O)(=O)O)cc(O)c2c1O | . | 4 | . | . | . | .
Cc1ccc(S(=O)(=O)N2CCCN(c3nc4cc(C)ccc4cc3C#N)CC2)cc1 | 45 | 9 | 350*[fluorescence artefact?] | -10 | 35 | -23
COC(=O)c1cc(-c2ccc3ccccc3c2)[nH]c(=O)c1C#N | . | 4 | . | . | . | .
CCn1c2ccccc2c2cc(C3C(C#N)=C(C)NC(C)=C3C#N)ccc21 | 4 | 6 | 215* | 9 | 6 | 2
COC(=O)c1c(C)oc2ccc(NS(=O)(=O)c3cc(OC)ccc3OC)cc12 | -14 | 3 | 102 | 10 | -18 | 8
O=CNc1ncn[nH]1 | . | -7 | . | . | . | .
O=C(Nc1nonc1NC(=O)C1CCCCC1)C1CCCCC1 | -3 | 5 | 96 | -4 | 0 | -23
c1ccc([C@H](CCN2CCCC2)c2ccccn2)cc1 | . | -8 | . | . | . | .
COc1cc2cc(C(c3nnnn3C3CCCC3)N3CCc4ccccc43)c(=O)[nH]c2cc1OC (stereo not given) | 33 | -26 | 216*[fluorescence artefact?] | -8 | 50* | 27
Cc1ccc(C(C(=O)NC2CCCCC2)N(Cc2cccnc2)C(=O)C2COc3ccccc3O2)o1 (stereo not given) | -7 | 0 | 115 | . | 4 | .
Cc1nc2ccc(NC(=O)Cc3cccs3)cc2s1 | 44 | 7 | 60 | . | 62*[fluorescence artefact?] | .
Cn1c(SCC(=O)NC(=O)NCc2ccco2)nnc1-c1ccccc1 | 52*[fluorescence artefact?] | -11 | 142 | -5 | 59*[fluorescence artefact?] | 2
O=C(COc1ccc2ccccc2c1)NCCNC(=O)COc1ccc2ccccc2c1 | -4 | -20 | 317*[fluorescence artefact?] | -16 | 11 | -26
COC(=O)c1cc2c(C)nn(-c3ccccc3)c2s1 | 22 | -1 | 246* | -6 | 21 | 29
CSC1(SC2=NCCN2)SC2(NCCN2)S1 | . | 81* | . | . | . | .
N#Cc1ccc(-c2ccccc2)nc1SCC(=O)c1cc2ccccc2oc1=O | . | . | . | -18 | . | -4
O=C(Nc1ccc2nccnc2c1)c1cnccn1 | 1 | -1 | 103 | -8 | -4 | -9
CC(C)=CCC/C(C)=C/CCC(C)NCCN1CCNCC1 (stereo not given) | -5 | -5 | 201*[fluorescence artefact?] | -5 | 5 | 10
NS(=O)(=O)c1nc(S(=O)(=O)O)c2[nH]cnc2n1 | . | 3 | . | . | . | .
Cc1nn(CC(=O)Nc2ccccc2)c(=O)c2ccccc12 | -22 | -7 | 99 | -9 | -13 | 0
SMILES | ERb SRC1 inh | Smad3 inh | ERa SRC1 pot | PLK1 kinase inh | ERa coact inh | PLK1 PBD inh
Cc1ccc(C)c(N2CCN(C(=O)c3ccc4nc(-c5ccco5)c(-c5ccco5)nc4c3)CC2)c1 | 43 | -10 | 56 | -9 | 27 | -5
O=C(COC(=O)CCc1nc2ccccc2s1)Nc1cccc(S(=O)(=O)N2CCOCC2)c1 | 5 | 4 | 99 | -15 | 4 | -1
O=C(Nc1ccccc1)c1sc2cc(C(F)(F)F)cnc2c1-c1cccs1 | 17 | 8 | 210*[fluorescence artefact?] | -9 | 19 | -7
CC(C)CN(C(=O)COC(=O)C1c2ccccc2Oc2ccccc21)C1CCS(=O)(=O)C1 (stereo not given) | -5 | 1 | 100 | -2 | -9 | 8
Cc1cc(NC(=O)CSc2nnc3c(C)cc4cc5c(cc4n23)OCO5)no1 | 26 | 3 | 171 | . | 52*[fluorescence artefact?] | .
COc1ccccc1NC(=O)CSc1ncnc2c1oc1ccccc12 | 23 | -9 | 163 | -7 | 10 | -22
CN(C)CC(C)(C)NS(=O)(=O)c1ccc(Cl)cc1 | 18 | -9 | 107 | -13 | 12 | -16
CN(C)c1ccc(NC(=O)CN2CCN(CC(=O)Nc3ccc(F)cc3)CC2)cc1 | 54*[fluorescence artefact?] | -19 | 64 | . | 16 | .
CCN1CCN(c2ncnc3c2oc2nc(C(C)C)c4c(c23)CCC4)CC1 | -5 | 6 | 123 | . | -2 | .
Cc1ccccc1Oc1ncnc2sccc12 | . | . | . | -7 | . | -6
Cc1snc2sc(C(=O)c3ccc(Br)cc3)c(N)c12 | 52* | 9 | 140 | -3 | 71* | -9
COc1cc(C(=O)N2CCN(S(=O)(=O)c3ccc(F)cc3)CC2)cc(OC)c1OC | 67*[fluorescence artefact?] | 14 | 101 | -5 | -5 | 16
CCCCNS(=O)(=O)c1ccc2nc(SCC(=O)c3ccc(C#N)cc3)[nH]c2c1 | 7 | 2 | 279* | . | 7 | .
Nc1c(N2CCCC2)cc(Cl)c2nonc12 | 19 | 58* | 85 | 7 | 2 | -41
COc1ccc(C(=O)N2CCC(C(=O)Nc3ccccc3OC)CC2)cc1 | -15 | 1 | 223*[fluorescence artefact?] | 3 | -14 | -11
O=C1CCCC(O)=C1C(C#Cc1ccccc1)C1=C(O)CCCC1=O | 52*[fluorescence artefact?] | -6 | 24 | . | 34 | .
COCCNC(=O)CS(=O)Cc1nc(-c2ccc(Cl)cc2)oc1C (stereo not given) | 14 | -15 | 128 | -10 | -10 | -21
O=C1C(=O)N(CCO)C(c2ccccc2)/C1=C(\O)c1ccccc1 (stereo not given) | -5 | -8 | 154 | 55* | -11 | -8
O=C(CSc1ncn[nH]1)Nc1nnc(-c2ccccc2)s1 | 11 | -11 | 82 | 63* | 6 | 9
COc1cc2c(C#N)c(N3CCOCC3)nc(N)c2c(N)n1 | 75*[fluorescence artefact?] | 5 | 95 | -14 | 1 | 17
O=C(NCc1ccc(Cl)cc1)c1cc(-c2cccs2)on1 | 14 | -2 | 98 | -2 | 95* | -4
COCCn1c(CN2CC(C)CC(C)C2)nc2c1c(=O)n(C)c(=O)n2C (stereo not given) | -7 | 4 | 113 | 68* | 2 | 6
NC1CCCCC1N=Cc1c(O)n(CCc2ccc(F)cc2)c(=O)[nH]c1=O (stereo not given) | 35 | 6 | 46 | -14 | 72*[fluorescence artefact?] | 6
Cc1cc(C(=O)CSc2nnc(-c3ccc(OC(F)F)cc3)o2)c(C)n1Cc1cccs1 | 44 | -3 | 150 | 2 | 55*[fluorescence artefact?] | -16
Nc1nc2c(ncn2[C@@H]2CC[C@@H](CO)O2)c(=O)n1C(=O)c1ccccc1 | . | 1 | . | . | . | .
O=C(NC1CCCCC1)C(c1ccccc1)N1CCc2ccccc21 (stereo not given) | -1 | 10 | 95 | -2 | 99*[fluorescence artefact?] | 17
CCOc1ccc(C(C)=O)cc1COc1ccc(-n2cnnn2)cc1 | 23 | -3 | 53 | . | 55*[fluorescence artefact?] | .

Source: PubChem
